Test results reported in PubChem BioAssay AID1159580 (chemical genetic matrix, 2015).
Among all 5,500 compounds or so, about 2,000 (36%) were called active. About 18% were inconclusive and are not listed. Cut-off read from the data, not from the text of the source: active = normalized growth mostly below about 0.91 (no sharp cut-off); inconclusive = no clear call, values can overlap the other calls; inactive = mostly above about 0.92. The list shows a part of the results.

Test: chemical genetic growth profiling, strain panel (AID 1159580);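 note: tested at 20 µM; growth read once vehicle control cultures reached saturation at 30 °C; 1 = growth at the plate median or of vehicle wells; lower values mean less growth of the strain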
Settings: S. cerevisiae deletion strains, growth OD
[1] = locus YAR019C, strain CDC15, stronger effect = lower value
[2] = locus YBL105C, strain PKC1, stronger effect = lower value
[3] = locus YBR135W, strain CKS1, stronger effect = lower value
[4] = locus YBR136W, strain MEC1, stronger effect = lower value
[5] = locus YBR160W, strain CDC28, stronger effect = lower value
[6] = locus YDL017W, strain CDC7, stronger effect = lower value
[7] = locus YDL028C, strain MPS1, stronger effect = lower value
[8] = locus YDL101C, strain DUN1, stronger effect = lower value
[9] = locus YDL108W, strain KIN28, stronger effect = lower value
[10] = locus YDL132W, strain cdc53, stronger effect = lower value
[11] = locus YDL214C, strain PRR2, stronger effect = lower value
[12] = locus YDR052C, strain DBF4, stronger effect = lower value
[13] = locus YDR054C, strain cdc34, stronger effect = lower value
[14] = locus YDR226W, strain ADK1, stronger effect = lower value
[15] = locus YDR477W, strain SNF1, stronger effect = lower value
[16] = locus YER123W, strain YCK3, stronger effect = lower value
[17] = locus YER133W, strain GLC7, stronger effect = lower value
[18] = locus YFL009W, strain cdc4, stronger effect = lower value
[19] = locus YFL029C, strain CAK1, stronger effect = lower value
[20] = locus YFR003C, strain YPI1, stronger effect = lower value
[21] = locus YFR019W, strain FAB1, stronger effect = lower value
[22] = locus YFR028C, strain CDC14, stronger effect = lower value
[23] = locus YGR040W, strain KSS1, stronger effect = lower value
[24] = locus YGR052W, strain FMP48, stronger effect = lower value
[25] = locus YGR092W, strain DBF2, stronger effect = lower value
[26] = locus YHR030C, strain SLT2, stronger effect = lower value
[27] = locus YHR079C, strain IRE1, stronger effect = lower value
[28] = locus YHR082C, strain KSP1, stronger effect = lower value
[29] = locus YHR205W, strain SCH9, stronger effect = lower value
[30] = locus YIL147C, strain SLN1, stronger effect = lower value
[31] = locus YJL095W, strain BCK1, stronger effect = lower value
[32] = locus YJL128C, strain PBS2, stronger effect = lower value
[33] = locus YJL157C, strain FAR1, stronger effect = lower value
[34] = locus YJR016C, strain ILV3, stronger effect = lower value
[35] = locus YJR066W, strain TOR1 (second series), stronger effect = lower value
[36] = locus YJR066W, strain TOR1, stronger effect = lower value
[37] = locus YKL048C, strain ELM1, stronger effect = lower value
[38] = locus YKL067W, strain YNK1, stronger effect = lower value
[39] = locus YKL101W, strain HSL1, stronger effect = lower value
[40] = locus YKL193C, strain SDS22, stronger effect = lower value
[41] = locus YKL203C, strain TOR2, stronger effect = lower value
[42] = locus YLR113W, strain HOG1, stronger effect = lower value
[43] = locus YLR133W, strain CKI1, stronger effect = lower value
[44] = locus YLR403W, strain SFP1, stronger effect = lower value
[45] = locus YML070W, strain DAK1, stronger effect = lower value
[46] = locus YMR001C, strain CDC5, stronger effect = lower value
[47] = locus YMR205C, strain PFK2 (second series), stronger effect = lower value
[48] = locus YMR277W, strain FCP1, stronger effect = lower value
[49] = locus YNL006W, strain LST8, stronger effect = lower value
[50] = locus YNL020C, strain ARK1, stronger effect = lower value
[51] = locus YNL161W, strain CBK1, stronger effect = lower value
[52] = locus YNL183C, strain NPR1, stronger effect = lower value
[53] = locus YNL207W, strain RIO2, stronger effect = lower value
[54] = locus YNL222W, strain SSU72, stronger effect = lower value
[55] = locus YNL307C, strain MCK1 (second series), stronger effect = lower value
[56] = locus YOL078W, strain AVO1, stronger effect = lower value
[57] = locus YOL136C, strain PFK27, stronger effect = lower value
[58] = locus YOR061W, strain CKA2, stronger effect = lower value
[59] = locus YOR119C, strain RIO1, stronger effect = lower value
[60] = locus YOR231W, strain MKK1, stronger effect = lower value
[61] = locus YOR329C, strain SCD5, stronger effect = lower value
[62] = locus YPL031C, strain PHO85, stronger effect = lower value
[63] = locus YPL153C, strain RAD53, stronger effect = lower value
[64] = locus YPL204W, strain HRR25, stronger effect = lower value
[65] = locus YPL209C, strain IPL1, stronger effect = lower value
[66] = locus YPL256C, strain CLN2, stronger effect = lower value
[67] = locus YPR025C, strain CCL1, stronger effect = lower value
[68] = locus YPR106W, strain ISR1, stronger effect = lower value
[69] = locus YPR111W, strain DBF20, stronger effect = lower value
[70] = strain NNK1, stronger effect = lower value
[71] = strain TSCII, stronger effect = lower value

Measured: normalized growth

O=S(=O)(Nc1cccc(CCc2ccccn2)c1)c1cc(Cl)c(Cl)cc1Cl
inactive: [1] 0.982 | [2] 0.977 | [3] 0.985 | [4] 0.983 | [5] 0.966 | [6] 0.981 | [7] 0.987 | [8] 0.973 | [9] 0.983 | [10] 0.976 | [11] 0.967 | [12] 0.977 | [13] 0.979 | [14] 0.986 | [15] 0.988 | [16] 0.995 | [17] 1 | [18] 0.989 | [19] 0.976 | [20] 0.981 | [21] 0.987 | [22] 0.973 | [23] 0.98 | [24] 1.08 | [25] 1 | [26] 1.15 | [27] 1.01 | [28] 1.08 | [29] 0.963 | [30] 0.985 | [31] 1.02 | [32] 0.942 | [33] 0.98 | [34] 0.981 | [35] 0.963 | [36] 1.08 | [37] 0.97 | [38] 0.979 | [39] 0.959 | [40] 0.984 | [41] 1.05 | [42] 0.883 | [43] 0.965 | [44] 0.983 | [45] 0.95 | [46] 0.987 | [47] 0.971 | [48] 0.991 | [49] 0.992 | [50] 0.969 | [51] 0.978 | [52] 1.04 | [53] 0.985 | [54] 0.976 | [55] 0.961 | [56] 0.974 | [57] 0.952 | [58] 0.978 | [59] 1.06 | [60] 0.951 | [61] 0.983 | [62] 0.992 | [63] 0.965 | [64] 0.991 | [65] 0.976 | [66] 0.945 | [67] 0.984 | [68] 0.965 | [69] 0.955 | [70] 0.992 | [71] 0.978

O=S(=O)(Nc1cccc2cccnc12)c1cc(Cl)c(Cl)cc1Cl
inactive: [8] 1.02 | locus YDR150W, strain NUM1, stronger effect = lower value 1.04 | locus YJR043C, strain POL32, stronger effect = lower value 0.947 | locus YLR058C, strain SHM2 (second series), stronger effect = lower value 0.951 | locus YNL322C, strain KRE1, stronger effect = lower value 0.967 | locus YPR135W, strain CTF4, stronger effect = lower value 0.807
active: locus YAL013W, strain DEP1, stronger effect = lower value 0.773 | locus YBR229C, strain ROT2, stronger effect = lower value 0.672 | locus YCL061C, strain MRC1, stronger effect = lower value 0.804 | locus YEL061C, strain CIN8, stronger effect = lower value 0.644 | locus YGR078C, strain PAC10, stronger effect = lower value 0.855 | [26] 0.635 | locus YHR087W, strain rtc3, stronger effect = lower value 0.517 | locus YJR075W, strain HOC1, stronger effect = lower value 0.819 | locus YKL190W, strain CNB1, stronger effect = lower value 0.652 | locus YLR039C, strain RIC1, stronger effect = lower value 0.627 | locus YLR085C, strain ARP6, stronger effect = lower value 0.583 | locus YLR262C, strain YPT6, stronger effect = lower value 0.716 | locus YML094W, strain GIM5, stronger effect = lower value 0.761 | locus YMR219W, strain ESC1, stronger effect = lower value 0.863 | locus YMR263W, strain SAP30, stronger effect = lower value 0.853 | locus YNL153C, strain GIM3, stronger effect = lower value 0.845 | locus YNL298W, strain CLA4 (second series), stronger effect = lower value 0.724 | locus YNR030W, strain Alg12, stronger effect = lower value 0.773 | locus YOL006C, strain TOP1, stronger effect = lower value 0.169 | locus YPL055C, strain LGE1, stronger effect = lower value 0.635 | locus YPL241C, strain CIN2, stronger effect = lower value 0.635

O=S(=O)(Nc1cccc2nsnc12)c1cc(Cl)sc1Cl
inactive: [1] 0.948 | [2] 0.961 | [3] 0.957 | [4] 0.96 | [5] 0.962 | [6] 0.961 | [7] 0.961 | [8] 0.962 | [9] 0.961 | [10] 0.969 | [11] 0.956 | [12] 0.955 | [13] 0.95 | [14] 0.947 | [15] 0.983 | [16] 0.944 | [17] 0.938 | [18] 0.947 | [19] 0.952 | [20] 0.958 | [21] 0.938 | [22] 0.96 | [23] 0.971 | [24] 1.08 | [25] 0.87 | [26] 0.871 | [27] 0.905 | [28] 0.981 | [29] 0.933 | [30] 0.953 | [31] 0.904 | [32] 0.953 | [33] 0.967 | [34] 0.951 | [35] 0.95 | [36] 0.953 | [37] 0.916 | [38] 0.954 | [39] 0.955 | [40] 0.961 | [41] 1.02 | [42] 0.887 | [43] 0.96 | [44] 0.942 | [45] 0.947 | [46] 0.959 | [47] 0.962 | [48] 0.96 | [49] 0.959 | [50] 0.953 | [51] 0.962 | [52] 0.979 | [53] 0.957 | [54] 0.958 | [55] 0.933 | [56] 0.957 | [57] 0.94 | [58] 0.943 | [59] 1.09 | [60] 0.954 | [61] 0.961 | [62] 0.982 | [63] 0.994 | [64] 0.999 | [65] 0.96 | [66] 0.884 | [67] 0.956 | [68] 0.964 | [69] 0.947 | [70] 0.969 | [71] 0.953
